Results from paper PMC5540273 (PLoS ONE, 2017).

test system: EPHA7; conditions: concentration: 1 μM,replicates: in singlicate; n = 1
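Note: KINOMEscan kinase panel screen.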

SMILES	%Inh
CCN(CC)CCOc1ccc(Nc2ncc3cc(-c4c(Cl)cccc4Cl)c(=O)n(C)c3n2)cc1 [SB-601273]	11%
Cc1cc(C(=O)Nc2ccc(Oc3ccc4nc(NC(=O)C5CC5)cn4n3)cc2)nn1-c1ccccc1	0%
Cl.Oc1cc(-c2nc(-c3ccccc3)[nH]c2-c2ccncc2)ccc1Cl [SB-386023]	9%
CNC(=O)c1ccccc1Sc1ccc2c(/C=C/c3ccccn3)n[nH]c2c1	0%
Cc1ccc2c(-c3ccncc3)c(-c3ccc(F)cc3)nn2c1.Cl [GW461484]	7%
CN(C)CC(O)COc1ccc(Nc2nccc(-c3cnn4nc(N5CCOCC5)ccc34)n2)cc1 (centres unmarked) [GW767488]	9%
Cl.Cl.Nc1nc(-c2ccc3c(N)n[nH]c3c2)cc(N2CCCC(NC(=O)c3ccccc3)C2)n1 (centres unmarked) [GSK2286775]	11%
CCn1c(-c2nonc2N)nc2c(C#CC(C)(C)O)nc(OCCN)cc21.Cl.Cl [GSK902056]	0%
CC(C)Nc1cc(-c2ccc3c(N)n[nH]c3c2)nc(N)n1 [GSK2221681]	12%
Cl.Cl.NC[C@H](CC1CCCCC1)NC(=O)c1cc(Br)c(-c2ccnc3[nH]ccc23)s1 [GSK1581427]	14%
Cc1ccc(-n2nc(C(C)(C)C)cc2NC(=O)Nc2ccc(OCCN3CCOCC3)c3ccccc23)cc1 [GW839464]	72%
Nc1nc(Nc2ccccc2)cc(-c2ccc3c(N)n[nH]c3c2)n1 [GSK2225749]	0%
C[C@@H]1CCN(C(=O)CC#N)C[C@@H]1N(C)c1ncnc2[nH]ccc12	21%
C=CC(=O)Nc1cc2c(Nc3ccc(F)c(Cl)c3)ncnc2cc1OCCCN1CCOCC1 [GW781483]	8%
CCN(CC)CCCCNc1ncc2cc(-c3c(Cl)cccc3Cl)c(NC(=O)NC(C)(C)C)nc2n1	0%
CC(C)N1C(=O)Cc2cc(Nc3ncc(C(F)(F)F)c(NCc4cccc(S(C)(=O)=O)c4)n3)ccc21	12%
Cl.Cl.NC[C@H](Cc1ccc(C(F)(F)F)cc1)NC(=O)c1cc(Br)c(-c2ccnc3[nH]ccc23)s1 [GSK1487252]	10%
Cc1n[nH]c2ccc(-c3cc(OC[C@@H](N)Cc4ccccc4)cnc3-c3ccoc3)cc12.O=C(O)C(F)(F)F.O=C(O)C(F)(F)F [GSK507358]	10%
Cc1cc2cn[nH]c2cc1-c1cccc2c(N)c(C(N)=O)nnc12	19%
COc1ccc(C[C@@H](CN)NC(=O)c2cc(Br)c(-c3ccnc4[nH]ccc34)s2)cc1.Cl.Cl [GSK1389063]	12%
O=C(NCCNc1ccnc(NCc2ccc(F)cc2)n1)c1cc2ccccc2s1 [GSK1379944]	12%
C[C@H]1Oc2cc(cnc2N)-c2c(nn(C)c2C#N)CN(C)C(=O)c2ccc(F)cc21	35%
O=C(NCCCN1CCOC1=O)c1cnc(NCc2cc(Cl)ccc2Cl)nc1NC1CCCC1	2%
NC(=O)c1cc(-c2ccccc2)cc2c(C3CCNCC3)c[nH]c12 [GSK301362]	20%
CN(C)CCOc1ccc(-c2cc(-c3c[nH]nc3-c3ccccn3)ccn2)cc1 [GW835314]	8%
Cc1occc1-c1nc(N)c(OC[C@@H](N)Cc2c[nH]c3ccccc23)cc1-c1cc2c(C)n[nH]c2cn1 [GSK1660450]	3%

test system: EPHA8; conditions: concentration: 1 μM,replicates: in singlicate; n = 1

SMILES	%Inh
CCN(CC)CCOc1ccc(Nc2ncc3cc(-c4c(Cl)cccc4Cl)c(=O)n(C)c3n2)cc1 [SB-601273]	99.6%
Cc1cc(C(=O)Nc2ccc(Oc3ccc4nc(NC(=O)C5CC5)cn4n3)cc2)nn1-c1ccccc1	37%
Cl.Oc1cc(-c2nc(-c3ccccc3)[nH]c2-c2ccncc2)ccc1Cl [SB-386023]	14%
CNC(=O)c1ccccc1Sc1ccc2c(/C=C/c3ccccn3)n[nH]c2c1	0%
Cc1ccc2c(-c3ccncc3)c(-c3ccc(F)cc3)nn2c1.Cl [GW461484]	15%
CN(C)CC(O)COc1ccc(Nc2nccc(-c3cnn4nc(N5CCOCC5)ccc34)n2)cc1 (centres unmarked) [GW767488]	0%
Cl.Cl.Nc1nc(-c2ccc3c(N)n[nH]c3c2)cc(N2CCCC(NC(=O)c3ccccc3)C2)n1 (centres unmarked) [GSK2286775]	16%
CCn1c(-c2nonc2N)nc2c(C#CC(C)(C)O)nc(OCCN)cc21.Cl.Cl [GSK902056]	2%
CC(C)Nc1cc(-c2ccc3c(N)n[nH]c3c2)nc(N)n1 [GSK2221681]	18%
Cl.Cl.NC[C@H](CC1CCCCC1)NC(=O)c1cc(Br)c(-c2ccnc3[nH]ccc23)s1 [GSK1581427]	52%
Cc1ccc(-n2nc(C(C)(C)C)cc2NC(=O)Nc2ccc(OCCN3CCOCC3)c3ccccc23)cc1 [GW839464]	86%
Nc1nc(Nc2ccccc2)cc(-c2ccc3c(N)n[nH]c3c2)n1 [GSK2225749]	0%
C[C@@H]1CCN(C(=O)CC#N)C[C@@H]1N(C)c1ncnc2[nH]ccc12	10%
C=CC(=O)Nc1cc2c(Nc3ccc(F)c(Cl)c3)ncnc2cc1OCCCN1CCOCC1 [GW781483]	33%
CCN(CC)CCCCNc1ncc2cc(-c3c(Cl)cccc3Cl)c(NC(=O)NC(C)(C)C)nc2n1	99.9%
CC(C)N1C(=O)Cc2cc(Nc3ncc(C(F)(F)F)c(NCc4cccc(S(C)(=O)=O)c4)n3)ccc21	5%
Cl.Cl.NC[C@H](Cc1ccc(C(F)(F)F)cc1)NC(=O)c1cc(Br)c(-c2ccnc3[nH]ccc23)s1 [GSK1487252]	47%
Cc1n[nH]c2ccc(-c3cc(OC[C@@H](N)Cc4ccccc4)cnc3-c3ccoc3)cc12.O=C(O)C(F)(F)F.O=C(O)C(F)(F)F [GSK507358]	21%
Cc1cc2cn[nH]c2cc1-c1cccc2c(N)c(C(N)=O)nnc12	11%
COc1ccc(C[C@@H](CN)NC(=O)c2cc(Br)c(-c3ccnc4[nH]ccc34)s2)cc1.Cl.Cl [GSK1389063]	59%
O=C(NCCNc1ccnc(NCc2ccc(F)cc2)n1)c1cc2ccccc2s1 [GSK1379944]	34%
C[C@H]1Oc2cc(cnc2N)-c2c(nn(C)c2C#N)CN(C)C(=O)c2ccc(F)cc21	2%
O=C(NCCCN1CCOC1=O)c1cnc(NCc2cc(Cl)ccc2Cl)nc1NC1CCCC1	4%
NC(=O)c1cc(-c2ccccc2)cc2c(C3CCNCC3)c[nH]c12 [GSK301362]	23%
CN(C)CCOc1ccc(-c2cc(-c3c[nH]nc3-c3ccccn3)ccn2)cc1 [GW835314]	14%
C[C@@H](Oc1cc(-c2cnn(C3CCNCC3)c2)cnc1N)c1c(Cl)ccc(F)c1Cl	54%
Cc1occc1-c1nc(N)c(OC[C@@H](N)Cc2c[nH]c3ccccc23)cc1-c1cc2c(C)n[nH]c2cn1 [GSK1660450]	24%
